Measured values as given in PubChem BioAssay (EPA / NIEHS).
Inconclusive results are not listed. The source made the active and inactive calls. The calls were made as follows, unless noted: active = hit-call score of the fitted dose curve at least 0.9, where 1 is the maximum; inconclusive = response in the unintended direction; inactive = score below 0.9.

Experiments:
[1] = TOX21_p53_BLA_p3_viability: Viability Assessment in the Tox21 HCT-116 p53 Agonism Beta-lactamase Assay, Phase 3 (AID 2283593);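 also: cells exposed to compound for 16 h before reading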
Outline: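 HCT-116 cells (4000/well) rested 5 h at 37C, then got DMSO compounds by pin tool (217-fold dilution) for 16 h at 37C, 5% CO2. After the bla read, CellTiter-Glo was added and luminescence read at 30 min, room temperature.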

[2] = molecular target: Cellular tumor antigen p53 (Homo sapiens) (UniProt P04637); assay: TOX21_p53_BLA_p3_ratio: Tox21 HCT-116 p53 Agonism Beta-lactamase Assay, Ratio, Phase 3 (AID 2283596)
Chain of Cellular tumor antigen p53 (Homo sapiens) (P04637 whole entry, looked up): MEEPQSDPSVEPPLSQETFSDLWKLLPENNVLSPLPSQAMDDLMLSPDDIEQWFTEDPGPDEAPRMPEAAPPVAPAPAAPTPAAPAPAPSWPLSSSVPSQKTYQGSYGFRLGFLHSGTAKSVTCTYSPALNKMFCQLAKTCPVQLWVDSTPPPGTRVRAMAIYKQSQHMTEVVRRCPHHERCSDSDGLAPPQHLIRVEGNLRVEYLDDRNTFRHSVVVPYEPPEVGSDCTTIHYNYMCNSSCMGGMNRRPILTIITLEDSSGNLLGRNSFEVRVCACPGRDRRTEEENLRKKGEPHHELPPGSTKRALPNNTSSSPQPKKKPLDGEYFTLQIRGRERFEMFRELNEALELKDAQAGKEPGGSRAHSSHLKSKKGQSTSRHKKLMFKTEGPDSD
Outline: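 Cells were seeded at 4000/well, rested 5 h at 37C, then dosed with DMSO compound solutions (217-fold dilution) for 16 h. CCF4-AM substrate was loaded for 2 h at room temperature, and the 460/530 nm emission ratio was fitted for gain of signal versus DMSO.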

[3] = molecular target: Cellular tumor antigen p53 (Homo sapiens) (UniProt P04637); assay: TOX21_p53_BLA_p5_ratio: Tox21 HCT-116 p53 Agonism Beta-lactamase Assay, Ratio, Phase 5 (AID 2283599)
Outline: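 HCT-116 cells carrying a p53-inducible beta-lactamase reporter were seeded at 4000 cells/well and dosed after 5 h with compound in DMSO (217-fold dilution). After 16 h at 37C, CCF4-AM substrate was added for 2 h, and the 460/530 nm emission ratio was scored as gain-of-signal versus DMSO.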

[4] = molecular target: Cellular tumor antigen p53 (Homo sapiens) (UniProt P04637); assay: TOX21_p53_BLA_p4_ratio: Tox21 HCT-116 p53 Agonism Beta-lactamase Assay, Ratio, Phase 4 (AID 2283601)
Outline: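 HCT116 cells carrying an inducible beta-lactamase reporter were plated at 4000 cells/well, rested 5 h, then exposed to compounds in DMSO (217-fold dilution) for 16 h at 37C. CCF4-AM substrate was loaded 2 h at room temperature; 460/530 nm emission ratio scored gain-of-signal versus DMSO.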

[5] = TOX21_p53_BLA_p4_viability: Viability Assessment in the Tox21 HCT-116 p53 Agonism Beta-lactamase Assay, Phase 4 (AID 2283597);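 also: hits lower the luminescence signal meaning cytotoxicity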
Outline: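 Cytotoxicity as reduced cellular ATP (CellTiter-Glo luminescence, 30 min room temperature), measured in the same wells following the CCF4 FRET p53 reading. Human HCT-116 cells received compounds in DMSO (217-fold dilution) for 16 h.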

[6] = TOX21_p53_BLA_p5_viability: Viability Assessment in the Tox21 HCT-116 p53 Agonism Beta-lactamase Assay, Phase 5 (AID 2283600)
Outline: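 Viability came from CellTiter-Glo ATP luminescence, read after 30 min at room temperature. Before this, HCT-116 p53-bla cells (4000/well) had 16 hours of compound exposure at 37C, with DMSO stocks diluted 217-fold on transfer.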

[7] = molecular target: Thyroid hormone receptor alpha (Rattus norvegicus) + Thyroid hormone receptor beta (Rattus norvegicus) (UniProt P18113+P63059); assay: TOX21_TR_LUC_GH3_Antagonist_Followup: Tox21 GH3 Thyroid Hormone Receptor Antagonism Luciferase Follow-Up Assay (AID 2283942)
Outline: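 In a GH3 luciferase reporter line, test chemicals spanning 92 uM to 5nM final are co-incubated 24 h with 1.0 nM T3. Activity is expressed as relative luminescence units and analysed relative to DMSO.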

THRA (gene 7067) = THRA (gene 7067) (UniProt P10827); assay: TOX21_TRA_COA_Antagonist_Followup_ratio: Tox21 Thyroid Hormone Receptor alpha Antagonism through Coactivator Recruitment Follow-Up Assay, Ratio (AID 2283953)
Chain of THRA (gene 7067) (P10827 whole entry, looked up, the tested form may be a part): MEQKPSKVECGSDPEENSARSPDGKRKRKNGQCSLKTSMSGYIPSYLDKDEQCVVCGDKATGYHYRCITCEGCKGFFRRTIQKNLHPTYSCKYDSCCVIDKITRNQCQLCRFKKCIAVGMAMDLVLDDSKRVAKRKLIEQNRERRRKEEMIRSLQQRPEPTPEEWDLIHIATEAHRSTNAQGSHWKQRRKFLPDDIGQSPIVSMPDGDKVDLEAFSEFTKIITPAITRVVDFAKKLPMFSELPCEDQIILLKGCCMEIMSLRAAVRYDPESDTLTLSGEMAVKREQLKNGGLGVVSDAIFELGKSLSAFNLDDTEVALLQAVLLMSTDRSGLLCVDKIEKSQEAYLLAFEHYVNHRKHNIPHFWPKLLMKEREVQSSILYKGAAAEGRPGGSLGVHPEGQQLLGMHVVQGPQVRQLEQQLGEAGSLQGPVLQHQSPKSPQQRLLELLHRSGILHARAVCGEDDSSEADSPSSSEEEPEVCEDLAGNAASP
Outline: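 We measured antagonism of T3-type coactivator recruitment using a TR-FRET ratio (emission 520 and 495 nm) between a Tb-labelled anti-GST antibody on TRα LBD (2.5 nM) and SRC-2 peptide (200 nM). Activity was scaled between DMSO and T3 wells.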

[8] = TOX21_TRB_BLA_Antagonist_Followup_viability: Viability Assessment in the Tox21 Thyroid Hormone Receptor beta Antagonism Beta-lactamase (BLA) Follow-Up Assay (AID 2283961)
Outline: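 ATP-based CellTiter-Glo luminescence (30 min, room temperature) run in the same wells as the TRβ-bla readout. Cells: GeneBLAzer HEK293T expressing GAL4-TRβ LBD, exposed 18 h at 37C to compounds at 11 concentrations in triplicate, stripped-serum medium.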

THRB (gene 7068) = THRB (gene 7068) (UniProt P10828); assay: TOX21_TRB_COA_Antagonist_Followup_ratio: Tox21 Thyroid Hormone Receptor beta Antagonism through Coactivator Recruitment Follow-Up Assay, Ratio (AID 2283967)
Chain of THRB (gene 7068) (P10828 whole entry, looked up, the tested form may be a part): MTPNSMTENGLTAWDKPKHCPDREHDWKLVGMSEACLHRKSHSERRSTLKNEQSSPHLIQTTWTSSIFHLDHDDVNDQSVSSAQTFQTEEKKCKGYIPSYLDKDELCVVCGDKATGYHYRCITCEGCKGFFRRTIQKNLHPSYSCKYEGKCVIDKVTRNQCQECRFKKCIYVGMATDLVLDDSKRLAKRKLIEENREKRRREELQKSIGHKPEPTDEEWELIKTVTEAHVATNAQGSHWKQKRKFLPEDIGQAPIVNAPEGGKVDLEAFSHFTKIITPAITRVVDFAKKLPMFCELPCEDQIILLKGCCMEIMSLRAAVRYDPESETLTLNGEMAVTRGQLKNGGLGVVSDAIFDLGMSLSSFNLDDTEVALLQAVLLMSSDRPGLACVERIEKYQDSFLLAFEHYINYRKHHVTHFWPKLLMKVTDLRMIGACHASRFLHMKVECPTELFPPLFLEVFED
Outline: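 Coactivator (SRC-2) recruitment to purified GST-TRβ ligand-binding domain is monitored by terbium-to-fluorescein energy transfer, emission ratio 520:495 nm. DMSO wells define 0% and T3 wells 100% activity.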

[9] = molecular target: Retinoic acid receptor RXR-alpha (Homo sapiens) (UniProt P19793); assay: TOX21_TR_RXR_BLA_Antagonist_Followup_ratio: Tox21 Thyroid Hormone Receptor beta Retinoid X Receptor alpha (RXRa) Antagonism Beta-lactamase (BLA) Follow-Up Assay, Ratio (AID 2283972)
Chain of Retinoic acid receptor RXR-alpha (Homo sapiens) (P19793 whole entry, looked up): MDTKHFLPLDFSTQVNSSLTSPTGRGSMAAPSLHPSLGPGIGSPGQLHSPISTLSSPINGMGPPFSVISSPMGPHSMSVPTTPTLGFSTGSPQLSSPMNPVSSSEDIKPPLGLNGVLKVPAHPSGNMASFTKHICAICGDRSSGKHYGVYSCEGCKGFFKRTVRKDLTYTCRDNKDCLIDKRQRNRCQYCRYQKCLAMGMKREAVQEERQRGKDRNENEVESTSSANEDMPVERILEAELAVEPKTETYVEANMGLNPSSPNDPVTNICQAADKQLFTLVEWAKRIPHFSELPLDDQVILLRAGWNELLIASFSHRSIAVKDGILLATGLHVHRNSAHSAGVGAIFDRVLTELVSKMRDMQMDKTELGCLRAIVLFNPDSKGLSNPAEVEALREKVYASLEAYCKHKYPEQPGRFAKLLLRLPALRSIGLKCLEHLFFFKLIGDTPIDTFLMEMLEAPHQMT
Outline: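 After 5 h attachment at 37C, HEK293T RXRa-bla cells (2,500/well, 2% charcoal-stripped FBS, no phenol red) received compounds at 11 concentrations in triplicate for 16 h. Beta-lactamase read as 460:530 nm ratio after 2 h RT substrate loading.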

[10] = TOX21_TR_RXR_BLA_Antagonist_Followup_viability: Viability Assessment in the Tox21 Thyroid Hormone Receptor beta Retinoid X Receptor alpha (RXRa) Antagonism Beta-lactamase (BLA) Follow-Up Assay (AID 2283979)
Outline: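 RXRa-UAS-bla HEK293T cells seeded 2,500/well in phenol red-free DMEM with 2% charcoal-stripped FBS, attached 5 h, then exposed to compounds at 11 concentrations in triplicate for 16 h at 37C/5% CO2. Viability read by CellTiter-Glo ATP luminescence; bidirectional fit versus DMSO.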

[11] = CCTE_Deisenroth_AIME_96WELL_CTox_Active: Cytotoxicity Assessment (CTOX) in CCTE's 96-well Estrogen Receptor Transactivation Assay with AIME metabolic competence (metabolism positive), Deisenroth Lab (AID 2284028)
Outline: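 Cytotoxicity in VM7Luc4E2 breast cells after 24 h exposure to medium from a 2 h metabolic pre-incubation with induced rat hepatic S9 in alginate microspheres; fluorescent live-cell protease readout, 10-point series 0.002–200 uM, n=4.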

[12] = CCTE_Deisenroth_AIME_96WELL_CTox_Inactive: Cytotoxicity Assessment (CTOX) in CCTE's 96-well Estrogen Receptor Transactivation Assay without AIME metabolic competence (metabolism negative), Deisenroth Lab (AID 2284029)
Outline: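 Cytotoxicity in VM7Luc4E2 breast cells was scored as loss of fluorescent signal from a live-cell protease substrate 24 h after exposure, using bidirectional curve fitting. Test media came from a 2 h metabolism-negative pre-incubation (alginate-water, no hepatic S9) of compounds at 0.002-200 uM, with at least four replicates.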

[13] = CCTE_Shafer_MEA_dev_per_burst_spike_percent: CCTE's Neural Network Formation Assay for Percent of Spikes in a Burst, Shafer Lab (AID 2284032; active = hit-call score of the fitted dose curve at least 0.9, where 1 is the maximum; inactive = score below 0.9)
Outline: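 Value is trapezoidal AUC over recordings on days 5, 7, 9 and 12 of the well-mean fraction of spikes falling in single-electrode bursts; rat cortical cultures exposed continuously from plating, treatment renewed DIV 5 and 9, fitted downward against DMSO.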

[14] = CCTE_Shafer_MEA_dev_active_electrodes_number: CCTE's Neural Network Formation Assay for Number of Active Electrodes, Shafer Lab (AID 2284040)
Outline: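 Developing rat cortical networks on MEAs, exposed DIV 0–12. Value is the AUC of active-electrode counts (≥5 spikes/min) from days 5, 7, 9, 12, relative to DMSO.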

[15] = CCTE_Shafer_MEA_dev_per_burst_interspike_interval: CCTE's Neural Network Formation Assay for Burst Interspike Interval, Shafer Lab (AID 2284044; active = hit-call score of the fitted dose curve at least 0.9, where 1 is the maximum; inactive = score below 0.9)
Outline: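 Mean interspike interval within single-electrode bursts, averaged over bursting electrodes, from rat cortical cultures on MEA plates recorded on days 5, 7, 9 and 12. Continuous compound exposure from plating; trapezoidal AUC fitted downward relative to DMSO.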

[16] = CCTE_Shafer_MEA_dev_burst_duration_mean: CCTE's Neural Network Formation Assay for Mean Burst Duration, Shafer Lab (AID 2284045; active = hit-call score of the fitted dose curve at least 0.9, where 1 is the maximum; inactive = score below 0.9)
Outline: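 Network-formation assay in primary rat cortical neurons; treatment spans twelve days of development. Mean burst duration per well is integrated by trapezoidal AUC and fitted in the loss-of-signal direction against DMSO baseline.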

[17] = CCTE_Shafer_MEA_dev_interburst_interval_mean: CCTE's Neural Network Formation Assay for Mean Interburst Interval, Shafer Lab (AID 2284046; active = hit-call score of the fitted dose curve at least 0.9, where 1 is the maximum; inactive = score below 0.9;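 also: well-mean interburst interval of bursting electrodes as AUC over four recording days; curve fitted for decrease in interburst interval relative to DMSO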)
Outline: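 Developing rat cortical networks on 48-well MEAs receive compound from the day of plating. Burst intervals from each active electrode are averaged per well, and AUC over the recording days is fitted in the negative direction against DMSO.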

[18] = CCTE_Shafer_MEA_dev_inter_network_spike_interval_mean: CCTE's Neural Network Formation Assay for Mean Inter-network Spike Interval, Shafer Lab (AID 2284047; active = hit-call score of the fitted dose curve at least 0.9, where 1 is the maximum; inactive = score below 0.9)
Outline: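 Rat cortical cultures, 1.5 x 10^5 cells/well on 48-well MEA plates; continuous exposure days 0–12, medium and compound refreshed DIV 5, 9. Mean time between consecutive network-spike peaks; AUC across DIV 5/7/9/12; DMSO baseline, negative fitting direction.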

[19] = CCTE_Shafer_MEA_dev_network_spike_number: CCTE's Neural Network Formation Assay for Number of Network Spikes, Shafer Lab (AID 2284048; active = hit-call score of the fitted dose curve at least 0.9, where 1 is the maximum; inactive = score below 0.9;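 also: synchronized bursts across electrodes counted on days 5 7 9 12 and integrated as AUC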)
Outline: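 Extracellular recordings from 16-electrode wells track network formation in rat cortical cultures under continuous treatment from plating. The endpoint is network spike number, expressed as AUC across DIV 5–12 relative to DMSO vehicle.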

[20] = CCTE_Shafer_MEA_dev_network_spike_peak: CCTE's Neural Network Formation Assay for Mean Number of Electrodes in Network Spike, Shafer Lab (AID 2284049; active = hit-call score of the fitted dose curve at least 0.9, where 1 is the maximum; inactive = score below 0.9)
Outline: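 Continuous 12-day exposure of rat cortical cultures, starting at plating, on MEA plates. Endpoint: electrodes participating in network-spike peaks, AUC across DIV 5–12, DMSO as negative control.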

[21] = CCTE_Shafer_MEA_dev_spike_duration_mean: CCTE's Neural Network Formation Assay for Mean Spike Duration, Shafer Lab (AID 2284051; active = hit-call score of the fitted dose curve at least 0.9, where 1 is the maximum; inactive = score below 0.9;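 also: mean network spike duration pooled as area under curve over DIV 5 to 12 recordings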)
Outline: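 Readout is the average length of network spikes, clustered firing across electrodes, summed over DIV 5, 7, 9 and 12 as area under the curve. Neurons from rat cortex developed networks on MEA plates under continuous 12-day exposure.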

[22] = CCTE_Shafer_MEA_dev_network_spike_duration_std: CCTE's Neural Network Formation Assay for Standard Deviation of Network Spike Duration, Shafer Lab (AID 2284052; active = hit-call score of the fitted dose curve at least 0.9, where 1 is the maximum; inactive = score below 0.9;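 also: area under curve of spike duration SD across recording days 5 to 12; hits are decreases in network spike duration SD versus DMSO vehicle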)
Outline: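 Read-out is the trapezoidal area-under-the-curve across recordings made on days 5, 7, 9 and 12, fitted in the negative direction against DMSO baseline. Neurons were primary rat cortical cells treated from day 0, with treatment renewed at each feed.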

[23] = CCTE_Shafer_MEA_dev_per_network_spike_spike_number_mean: CCTE's Neural Network Formation Assay for Mean Number of Spikes in a Network Spike, Shafer Lab (AID 2284053; active = hit-call score of the fitted dose curve at least 0.9, where 1 is the maximum; inactive = score below 0.9)
Outline: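 Continuous twelve-day exposure of developing rat cortical networks grown over 16 microelectrodes per well; spontaneous firing is captured at four time points, and the per-network-spike spike number is integrated over development by trapezoidal AUC.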

[24] = CCTE_Shafer_MEA_dev_per_network_spike_spike_percent: CCTE's Neural Network Formation Assay for Percent of Spikes in a Network Spike, Shafer Lab (AID 2284054; active = hit-call score of the fitted dose curve at least 0.9, where 1 is the maximum; inactive = score below 0.9)
Outline: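 Developing networks of rat cortical neurons are dosed at day 0 and recorded extracellularly four times up to day 12. The endpoint is the area under the curve of percent spikes in network spikes, fitted in the negative direction relative to DMSO.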

[25] = CCTE_Shafer_MEA_dev_AB: CCTE's Alamar Blue Assay for Cytotoxicity in the Neural Network Formation Assay, Shafer Lab (AID 2284083);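 also: resazurin reduction fluorescence as viability of cultured neurons; twelve days of exposure from plating with re-dosing on DIV 5 and 9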
Outline: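 Fluorescent resazurin reduction serves as the viability read-out, with DMSO as negative control and baseline. Cells were primary rat cortical neurons grown on MEA plates and dosed from day 0 to day 12, treatment renewed on DIV 5 and 9.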

[26] = CCTE_Shafer_MEA_dev_mutual_information_norm: CCTE's Neural Network Formation Assay for Mutual Information Normalization, Shafer Lab (AID 2284091; active = hit-call score of the fitted dose curve at least 0.9, where 1 is the maximum; inactive = score below 0.9)
Outline: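 Exposure of primary rat cortical neurons began at plating and ran to DIV 12, with full media and treatment renewal after DIV 5 and 9 recordings. Mutual information AUC (DIV 5–12) was analysed for loss versus DMSO.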

[27] = CCTE_Shafer_MEA_dev_correlation_coefficient_mean: CCTE's Neural Network Formation Assay for Mean Correlation Coefficient, Shafer Lab (AID 2284093; active = hit-call score of the fitted dose curve at least 0.9, where 1 is the maximum; inactive = score below 0.9)
Outline: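 Read-out: well-mean correlation coefficient of spike trains between electrode pairs, collapsed over four recording days as trapezoidal area-under-the-curve. Developing rat cortical neuron networks grown on MEAs received test chemical continuously from plating.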

Measured: AC50

CC(=O)c1cnccn1
inactive: [1] | [2] | [3] | [4]

CN[C@@H]1[C@@H](O)[C@@H](O[C@@H]2[C@@H](O)[C@H](O[C@H]3O[C@H](CN)[C@@H](O)[C@H](O)[C@H]3O)[C@@H](N)C[C@H]2NC(=O)C(O)CN)OC[C@]1(C)O (some centres not stated)
inactive: [1] | [2] | [4]

CS(=O)(=O)O
inactive: [1] | [5] | [3]

O=S(=O)(O)c1cccc(S(=O)(=O)O)c1
inactive: [1] | [2] | [6] | [4]

CC1(C)OC[C@@H](COC(=O)CCc2ccc(OC[C@@H](O)CNCCNC(=O)N3CCOCC3)cc2)O1
inactive: [1] | [2] | [5] | [3] | [4]

CN1CCCC(CC2c3ccccc3Sc3ccccc32)C1 (configuration not stated)
active: [7] 15.5 µM | [8] 8.56 µM
inactive: [1] | [2] | [5] | [6] | THRA (gene 7067) | THRB (gene 7068) | [9] | [10]

CC(C)(C)N(CCO)CCO
inactive: [1] | [2] | [4]

CC(C)(CCl)c1ccccc1
inactive: [1] | [5] | [3] | [6] | [4]

CCC=C1OC(=O)c2ccccc21
inactive: [1] | [5] | [3]

CO[C@H]1O[C@@H]2O[C@@]3(C)CC[C@H]4[C@H](C)CC[C@@H]([C@H]1C)[C@@]24OO3
inactive: [1] | [2] | [3] | [6] | [4]

c1ccc2c(c1)ccc1c3ccccc3ccc21
not listed: [5] | [6] | [7] | THRA (gene 7067) | [8] | THRB (gene 7068) | [9] | [10]
inactive: all other assays above

COC(=O)c1cc(C(=O)OC)cc(S(=O)(=O)O)c1
inactive: [1] | [2] | [6]

Cc1ccc(C(C)(C)c2ccc(C)cc2)cc1
inactive: [1] | [2] | [5] | [4]

NCCCC(O)(P(=O)(O)O)P(=O)(O)O
inactive: [1] | [2] | [3] | [6]
